This is a sample that favours compounds with a hit; in the whole collection about 1.5% have one here.
MCL1-BIM inh – MCL1-BIM-BH3 interaction inhibition (human); AID 2057; GST-MCL1 / FITC-Bim-BH3 fluorescence polarization; 320,000 compounds, 0.68% hits; Q07820; inhibition, % at 10.9 µM;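 active = inhibition above the mean inhibition of all tested compounds plus 3 SD, set per campaign, cut at about 40% in these data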;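 also: higher means more loss of mP so more displacement of Bim peptide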
GLD-1 RNA inh – GLD-1-TGE RNA interaction inhibition (C. elegans); Q17339; purified GLD-1 + fluorescein TGE RNA, fluorescence polarization; inhibition, % at 5.96 µM; 320,000 compounds, 0.44% hits; AID 2280;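 active = percent inhibition above a per-plate cutoff, the plate mean of test compounds plus 3 SD, cut at about 30% in these data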
IDE cell inh – cellular human IDE inhibition; P14735; HEK cells, FAbetaB cleavage, fluorescence polarization; inhibition, % at 5.59 µM; 320,000 compounds, 0.41% hits;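 active = percent inhibition above the average of all tested compounds plus 3 SD, set per screening campaign, cut at about 16% in these data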;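 also: IDE supplied by intact live HEK cells; FP after avidin binding of uncleaved biotin substrate so inhibition keeps polarization high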
MEX-5 binding – C. elegans MEX-5 TCR-2 RNA binding activity | activity score (negative = inhibition of binding), % at 10 µM | MEX-5/FITC-TCR2 RNA binding, fluorescence polarization; stronger effect = lower value | Q9XUB2 | 300,000 compounds, 0.38% hits;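 active = inhibition past about -25% in most replicates, and total fluorescence under double the plate's negative control median, limit read from the data; inconclusive = replicates evenly split on the limit, or fluorescence at least double controls; inactive = too little inhibition in most replicates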
Target sequence (Q9XUB2 whole entry, looked up): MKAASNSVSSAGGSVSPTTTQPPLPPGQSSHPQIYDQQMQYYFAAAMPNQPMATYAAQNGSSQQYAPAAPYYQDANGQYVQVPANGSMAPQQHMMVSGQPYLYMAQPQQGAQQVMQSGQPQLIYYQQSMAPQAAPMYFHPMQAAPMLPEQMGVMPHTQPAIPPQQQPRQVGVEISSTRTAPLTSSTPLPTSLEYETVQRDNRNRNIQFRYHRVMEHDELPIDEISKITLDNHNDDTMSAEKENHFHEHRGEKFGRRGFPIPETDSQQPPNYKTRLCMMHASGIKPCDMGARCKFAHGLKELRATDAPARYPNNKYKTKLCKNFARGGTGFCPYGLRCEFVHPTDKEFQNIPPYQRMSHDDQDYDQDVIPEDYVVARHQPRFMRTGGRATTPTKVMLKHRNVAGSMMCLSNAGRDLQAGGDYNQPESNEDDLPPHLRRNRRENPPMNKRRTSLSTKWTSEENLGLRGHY
BCLXL inh – blocks human Bcl-xL binding to Bim BH3 peptide | GST-Bcl-xL / FITC-Bim BH3 peptide fluorescence polarization | inhibition, % at 10.9 µM | 320,000 compounds, 0.7% hits | Q07817;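 active = inhibition above the mean of all tested compounds plus 3 SD, cutoff set per campaign, cut at about 30% in these data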;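 also: inhibitors lower millipolarization by displacing the labeled peptide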
Target sequence (Q07817 whole entry, looked up): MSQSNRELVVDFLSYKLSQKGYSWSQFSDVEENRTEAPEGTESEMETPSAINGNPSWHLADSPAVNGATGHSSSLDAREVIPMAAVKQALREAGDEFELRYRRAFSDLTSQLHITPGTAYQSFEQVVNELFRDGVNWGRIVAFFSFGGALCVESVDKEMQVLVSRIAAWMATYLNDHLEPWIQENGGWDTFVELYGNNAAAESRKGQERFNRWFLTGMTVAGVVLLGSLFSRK
IDE act – IDE (human) activation, cell-based. P14735. HEK cells, FAbeta-B cleavage, fluorescence polarization; 0% vehicle, 100% cell-free pure enzyme wells. activation, % at 5.96 µM. 340,000 compounds, 0.073% hits. AID 493087;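 active = activation above the mean of all tested compounds plus 3 SD, set per screening campaign, cut at about 17% in these data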
BCLXL inh confirm – counter-screen for MCL1 inhibitors: confirmation of human Bcl-xL inhibitors; shares compounds with MCL1-BIM inh; GST-Bcl-xL / FITC-Bim BH3 peptide FP binding; inhibition, % at 10.9 µM; 1,700 compounds, 54% hits;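 active = inhibition above a cutoff equal to the mean inhibition of all tested compounds plus 3 SD, cut at about 30% in these data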
MCL1 BIM confirm – MCL1-BIM-BH3 interaction inhibition, confirmation. GST-MCL1 / FITC-Bim-BH3 fluorescence polarization. AID 2168. 1,700 compounds, 61% hits. shares compounds with MCL1-BIM inh. inhibition, % at 10.9 µM;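 active = inhibition above the average of all tested compounds plus 3 SD, cut at about 40% in these data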
GLD1 RNA confirm – GLD-1 TGE RNA interaction inhibition, confirmation | shares compounds with GLD-1 RNA inh | GLD-1/FL-TGE RNA fluorescence polarization, biochemical | inhibition, % at 5.96 µM | 550 compounds, 10% hits | AID 2459;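 active = average inhibition across triplicates above the hit cutoff set in the primary screen, cut at about 32% in these data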
Of the large screens only hits and unclear results are named; the others gave an inactive call (follow-up assays come after a bar, where shown).

Cc1cc(SCC(=O)OC(C)C(=O)N(C)c2ccccc2)nc2ccccc12 (stereo not given)	none
CSc1c(C#N)c(N)nc2sc(C(=O)c3ccccc3)c(N)c12	MCL1-BIM inh 58, GLD-1 RNA inh 33, MEX-5 binding inconclusive, BCLXL inh 51 | BCLXL inh confirm 71 | MCL1 BIM confirm 87 | GLD1 RNA confirm inactive
CCOC(=O)C1C(c2ccc3c(c2)OCO3)NC(=O)NC1(O)C(F)(F)F (stereo not given)	MCL1-BIM inh 55, GLD-1 RNA inh 33, BCLXL inh 60 | BCLXL inh confirm inactive | MCL1 BIM confirm inactive | GLD1 RNA confirm inactive
Cc1ccnc(Nc2nc(-c3ccc(Cl)cc3)cs2)c1	MCL1-BIM inh 52, GLD-1 RNA inh 32 | BCLXL inh confirm inactive | MCL1 BIM confirm inactive | GLD1 RNA confirm inactive
N=c1c(C(=O)NCc2ccco2)cc2c(=O)n3ccccc3nc2n1Cc1ccc(Cl)cc1	none
COCCN(C(=O)COC(=O)CSc1ccc(Cl)cc1)c1c(N)n(Cc2ccccc2)c(=O)[nH]c1=O	none
CC(=O)C1=C(C)NC(SCC(=O)c2ccc(-c3ccccc3)cc2)=C(C#N)C1c1cccnc1 (stereo not given)	none (no result: MEX-5 binding, IDE act)
Cc1ccc(S(=O)(=O)N2CCN(C(=O)COC(=O)Cc3ccc(Cl)cc3)CC2)c(C)c1	none (no result: MEX-5 binding)
COc1ccc(S(=O)(=O)Nc2cccc3ccc(O)cc23)cc1	none
CNc1nnc(Sc2ncccc2[N+](=O)[O-])s1	MCL1-BIM inh 62, GLD-1 RNA inh 40, BCLXL inh 64 | BCLXL inh confirm inactive | MCL1 BIM confirm inactive | GLD1 RNA confirm inactive
Cc1ccc(C(=O)N/N=C/c2ccc(-c3ccc(Br)cc3[N+](=O)[O-])o2)o1	MCL1-BIM inh 62, GLD-1 RNA inh 36, BCLXL inh 51 | BCLXL inh confirm inactive | MCL1 BIM confirm inactive | GLD1 RNA confirm 35
CC(C)c1ccc(N2C(=O)/C(=C/N(C)C)SC2=S)cc1	MCL1-BIM inh active, GLD-1 RNA inh 74, BCLXL inh active | BCLXL inh confirm active | MCL1 BIM confirm active | GLD1 RNA confirm inactive
O=C1NC(=S)N/C1=C/c1cc2c(cc1[N+](=O)[O-])OCO2	MCL1-BIM inh 67, GLD-1 RNA inh 42, BCLXL inh 53 | BCLXL inh confirm inactive | MCL1 BIM confirm inactive | GLD1 RNA confirm inactive
O=C(OCc1nnc(-c2ccc(Br)cc2)o1)c1cncc(Br)c1	none
O=C1CCCC(O)=C1Sc1cc(Cl)c(Cl)cc1Cl	none (no result: IDE act)
C/C(CC(=O)Nc1ccc(N(C)C)cc1)=N\NC(=O)c1ccc(Cl)cc1	none
O=S(=O)(Nc1ccc(Br)cc1)c1cccc(NS(=O)(=O)c2cccs2)c1	none (no result: MCL1-BIM inh, GLD-1 RNA inh, IDE cell inh, MEX-5 binding, BCLXL inh)
COc1ccc(Nc2nnc(SCc3cc(=O)n4ccsc4n3)s2)cc1	MCL1-BIM inh 68, GLD-1 RNA inh 41, BCLXL inh 66 (no result: MEX-5 binding) | BCLXL inh confirm inactive | MCL1 BIM confirm inactive | GLD1 RNA confirm 36
CCCSc1nnc(N2C(=O)C(O)=C(C(=O)c3ccco3)C2c2ccccc2F)s1 (stereo not given)	MEX-5 binding inconclusive
N#CC1(C#N)COC23CCCCC2C1(C#N)C(=N)O3 (stereo not given)	MCL1-BIM inh 78, GLD-1 RNA inh 45, BCLXL inh 68 | BCLXL inh confirm inactive | MCL1 BIM confirm inactive | GLD1 RNA confirm inactive
NC(=O)/C(=C/c1ccco1)C(N)=S	MCL1-BIM inh 116, GLD-1 RNA inh 50, BCLXL inh 86 | BCLXL inh confirm inactive | MCL1 BIM confirm inactive | GLD1 RNA confirm inactive
COC1=C/C(=C/c2c(N)n3nc(-c4ccc(C)cc4)sc3nc2=O)C=CC1=O	none (no result: MCL1-BIM inh, GLD-1 RNA inh, IDE cell inh, MEX-5 binding, BCLXL inh)
COc1ccc(NS(=O)(=O)c2cccc(C(=O)O)c2)cc1	none
CN1C(=O)N(C)c2ccc(C=O)c3cccc1c23	MCL1-BIM inh 73, GLD-1 RNA inh 40, BCLXL inh 72 | BCLXL inh confirm 65 | MCL1 BIM confirm 94 | GLD1 RNA confirm inactive
Cc1cccc(C)c1N=Cc1c(C(F)(F)F)[nH][nH]c1=O	none
O=C(CSc1ccc(-c2ccco2)nn1)Nc1ccccc1F	none
CC(C(=O)Nc1ccc(C(=O)O)c(O)c1)N1C(=O)/C(=C\c2ccco2)SC1=S (stereo not given)	MCL1-BIM inh 91, GLD-1 RNA inh 32, MEX-5 binding -26, BCLXL inh 47 | BCLXL inh confirm 46 | MCL1 BIM confirm 80 | GLD1 RNA confirm inactive
CC1(C(=O)NCc2ccc(Cl)c(Cl)c2)Oc2cccnc2NC1=O (stereo not given)	none
Cc1cc(NC(=O)COC(=O)Cn2[nH]c(=O)c3ccccc3c2=O)c([N+](=O)[O-])cc1C	none (no result: MCL1-BIM inh, MEX-5 binding, BCLXL inh)
O=C(O)c1ccc2c(c1)C(=O)/C(=C/c1ccccc1)C2=O	MCL1-BIM inh 92, GLD-1 RNA inh 46, BCLXL inh 77 | BCLXL inh confirm 45 | MCL1 BIM confirm 66 | GLD1 RNA confirm inactive
O=C(CSC1=Nc2ccccc2C2=NC(CC(=O)NC3CCCCC3)C(=O)N12)NCc1ccco1 (stereo not given)	MCL1-BIM inh 63, GLD-1 RNA inh 35, BCLXL inh 61 | BCLXL inh confirm 46 | MCL1 BIM confirm 56 | GLD1 RNA confirm inactive
CC(C)(C)c1ccc(C(=O)OC/C(O)=C(\C#N)c2nc3ccccc3s2)cc1	none
COc1ccc(NS(=O)(=O)c2ccc(Cl)s2)cn1	MCL1-BIM inh 78, GLD-1 RNA inh 50, BCLXL inh 72 | BCLXL inh confirm 72 | MCL1 BIM confirm 94 | GLD1 RNA confirm 54
CCOC(=O)c1c(C)[nH]c(C(=O)NCCc2ccc(OC)c(OC)c2)c1C	none
O=C(NC12CC3CC(CC(C3)C1)C2)c1cnccn1	MCL1-BIM inh 53, GLD-1 RNA inh 34, BCLXL inh 42 | BCLXL inh confirm inactive | MCL1 BIM confirm 40 | GLD1 RNA confirm inactive
Cc1ccc2nc(SCC(=O)Nc3nonc3C)[nH]c2c1	none
N=c1c(S(=O)(=O)c2ccccc2)cc2c(=O)n3ccccc3nc2n1C1CCCC1	none
O=C(O)/C=C\c1cc2c(cc1[N+](=O)[O-])OCO2	none
O=C(c1ccccc1)[C@@H]1[C@@H]2C(=O)N(c3ccc(F)cc3)C(=O)[C@@H]2C2CCCN21 (stereo not given in full)	MCL1-BIM inh 62, GLD-1 RNA inh 37, MEX-5 binding inconclusive, BCLXL inh 64 | BCLXL inh confirm 58 | MCL1 BIM confirm 62 | GLD1 RNA confirm inactive

High-throughput results deposited in PubChem BioAssay by several laboratories.
